Test results from PubChem BioAssay.
Values joined by “and” are separate entries in the source; they are usually repeats but may differ in a detail not shown here. Equal values may be shown once. Where a structure was tested more than once in an assay, its records may differ in their call. Active and inactive are the calls of the source. Unless noted, the rule behind the calls is not given here.

Legend:
[1] = P. berghei load reduction in hepatocytes – cell-based, HepG2, luciferase luminescence, HepG2 viability, primary screen (AID 624349; in the data active = parasite load remaining mostly below about 12%, no sharp cut-off; inactive = mostly above about 10%;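 note: 100% = mean of DMSO negative control wells on the same plate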); details: P. berghei liver stage in HepG2, luciferase luminescence, concentration not given here; parasite load remaining: stronger effect = lower value; viability: measured here: HepG2 viability without parasites
[2] = signal quenchers or enhancers, Cy5 substrate/SSB – biochemical, NIH Clinical Collection, E. coli SSB, artefact control for HCV NS3 helicase inhibitor project (AID 743268); details: Cy5-oligo bound E. coli SSB, fluorescence interference
[3] = tested on: Hepatitis C virus NS3 helicase; experiment: blockers of NS3h binding to DNA – biochemical, fluorescence polarization, NIH Clinical Collection, primary screen (AID 743270); details: NS3 helicase binding to Cy5-dT15 DNA, stronger effect = higher value, concentration not given here
[4] = molecular target: Single-stranded DNA-binding protein (Escherichia coli (strain K12)) (UniProt P0AGE0); experiment: SSB-ssDNA binding inhibitors – biochemical, fluorescence polarization, NIH Clinical Collection, counter-screen for HCV NS3 helicase inhibitor project (AID 743271; in the data active = inhibition above about 28%); details: E. coli SSB-DNA binding, stronger effect = higher value, concentration not given here
[5] = compounds distorting NS3 helicase fluorescence signal – biochemical, NIH Clinical Collection, artefact control for HCV NS3 helicase inhibitor project (AID 743272); details: fluorescence interference counterscreen, HCV NS3 helicase assay; stronger effect = lower value;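 note: HCV NS3 helicase with a Cy5 labelled single stranded DNA probe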
[6] = Wnt pathway potentiators raising nuclear beta-catenin – imaging, WNT3A-conditioned medium, mouse C2C12, NPC library, primary screen (AID 1117326; in the data active = nuclear beta-catenin stimulation mostly above about 4.2%, no sharp cut-off; inactive = mostly below about 10%); details: stronger effect = higher value
[7] = stimulators of insulin release from INS-1E, primary screen, cell-based, 5 mM glucose, NPC library (AID 1117329;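 active = compound raises insulin release from rat beta cells at 5 mM glucose, no numeric limit stated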); details: rat INS-1E insulin secretion, at 10 µM, stronger effect = higher value
[8] = growth inhibition of GSK3B-pretreated HCT116 cells – cell-based, CellTiter-Glo, 0.2 to 20 µM (AID 1117336;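 active = compounds lowering colon cancer cell viability after pretreatment blocking the GSK3B kinase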); details: HCT116 viability after GSK3B inhibitor, at 20 µM, stronger effect = higher value
[9] = inhibition of endothelial tube formation, primary screen, imaging, VEGF stimulated, CD31 staining, tube area, NPC library (AID 1117340;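 active = compound that reduces growth-factor-driven endothelial tube area in a mixed cell culture, no cutoff stated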); details: VEGF-stimulated ADSC/ECFC co-culture, at 10 µM, stronger effect = higher value
[10] = GLP1 release stimulators, primary, NCI-H716, NPC library (AID 1117341;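 active = compound raises GLP1 secretion from the human gut endocrine cells, with no numeric limit stated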); details: NCI-H716 cells, at 10 µM, stronger effect = higher value
[11] = HCT116 colon cancer cell growth inhibition, primary screen, CellTiter-Glo luminescence, NPC library (AID 1117342;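 active = compounds that lower survival of HCT116 colon cancer cells in the luminescence readout, no numeric limit stated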); details: at 20 µM (top of the series)
[12] = reduced SW480 viability measured with CellTiter-Glo, NPC library, primary (AID 1117343;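 active = compounds that lower viability of the colon cancer cells in the luminescence readout, with no numeric limit stated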); details: CellTiter-Glo luminescence; at 20 µM (top of the series)
[13] = NPC library primary testing for decreased DLD-1 cell viability via CellTiter-Glo (AID 1117346;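 active = compounds that lower survival of DLD-1 colon cancer cells in the luminescence readout, no cutoff given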); details: DLD-1 viability, CellTiter-Glo luminescence; at 20 µM (top of the series)
[14] = tested on: Hepatitis C virus NS3 helicase; experiment: blockers of NS3h binding to ssDNA – biochemical, fluorescence polarization, LOPAC1280 library, primary screen (AID 687035; in the data active = inhibition above about 37%); details: Purified HCV NS3 helicase, Cy5-dT15 ssDNA binding fluorescence polarization; stronger effect = higher value; concentration not given here
[15] = compounds altering Cy5-DNA-NS3h complex signal – biochemical, LOPAC1280, artefact control for HCV NS3 helicase inhibitor project (AID 687037); details: Cy5-DNA-NS3h complex fluorescence interference counterscreen
[16] = tested on: Neuropilin-2 / VEGF-C interaction (human); experiment: small molecules blocking Neuropilin-2/VEGF-C interaction – biochemical, microplate binding format, z-score (AID 743281); details: microplate NRP2/VEGF-C binding assay; stronger effect = lower value

C#C[C@]1(O)CC[C@H]2[C@@H]3CCc4cc(O)ccc4[C@H]3CC[C@@]21C
inactive: parasite load remaining [1] 111% | fluorescence ratio [2] 0.98 | inhibition [3] 1.98% | inhibition [4] -0.87% | fluorescence ratio [5] 0.92 | nuclear beta-catenin stimulation ([6]; at 10 µM) 1.5% | insulin secretion stimulation [7] 10.3% | viability decrease [8] 45.9% | GLP1 secretion stimulation [10] -3.4%
0.8%: nuclear beta-catenin stimulation ([6]; stimulation, at 2 µM)
66.2%: viability [1]
active: tube area decrease [9] 85.8% | inhibition of viability [11] 70.3% | viability decrease (inhibition) [12] 65.6% | viability decrease (inhibition) [13] 62.5%

CC(=O)[C@]1(O)Cc2c(O)c3c(c(O)c2[C@@H](O[C@H]2C[C@H](N)[C@H](O)[C@H](C)O2)C1)C(=O)c1ccccc1C3=O
inactive: inhibition [14] -1% | inhibition [3] 0.4% | inhibition [4] 14.5% | z-score [16] 1.07 | insulin secretion stimulation [7] -1.8% | GLP1 secretion stimulation [10] -0.2%
94.8%: nuclear beta-catenin stimulation ([6]; stimulation, at 2 µM)
-0.405% (inactive) and 0.045% (active): parasite load remaining [1]
active: fluorescence ratio (interference) [15] 0.8 | fluorescence ratio [2] 0.31 | fluorescence ratio [5] 0.67 | nuclear beta-catenin stimulation ([6]; at 10 µM) 18.6% | viability decrease [8] 84% | tube area decrease [9] 85.6% | inhibition of viability [11] 68.9% | viability decrease (inhibition) [12] 84.7% | viability decrease (inhibition) [13] 85.5%
2.19% and 69.5%: viability [1]

Nc1nnc(-c2cccc(Cl)c2Cl)c(N)n1
105% and 77.7% and 112%: viability [1]
0.5%: nuclear beta-catenin stimulation ([6]; stimulation, at 2 µM)
inactive: parasite load remaining [1] 90.9% and 119% and 49.7% | inhibition [14] -5% | fluorescence ratio (interference) [15] 1 | fluorescence ratio [2] 1.03 | inhibition [3] 0.4% | inhibition [4] -1.64% | fluorescence ratio [5] 0.99 | z-score [16] -0.624 | nuclear beta-catenin stimulation ([6]; at 10 µM) 0.7% | insulin secretion stimulation [7] -0.4% | viability decrease [8] -5.8% | tube area decrease [9] 9.4% | GLP1 secretion stimulation [10] -4.7% | inhibition of viability [11] 9.7% | viability decrease (inhibition) [12] 29.2% | viability decrease (inhibition) [13] -4.7%

CC(C(=O)O)c1ccc(CC2CCCC2=O)cc1 (stereo not drawn)
-0.2%: nuclear beta-catenin stimulation ([6]; stimulation, at 2 µM)
inactive: parasite load remaining [1] 108% | inhibition [14] -4% | fluorescence ratio (interference) [15] 1 | fluorescence ratio [2] 1.12 | inhibition [3] 5.94% | inhibition [4] 4.52% | fluorescence ratio [5] 1.09 | z-score [16] -0.224 | nuclear beta-catenin stimulation ([6]; at 10 µM) -1.5% | insulin secretion stimulation [7] -1.3% | viability decrease [8] 9.37% | tube area decrease [9] -7.8% | GLP1 secretion stimulation [10] 0.4% | inhibition of viability [11] 10.8% | viability decrease (inhibition) [12] 37.6% | viability decrease (inhibition) [13] 5.13%
79.1%: viability [1]

C#C[C@]1(O)CC[C@H]2[C@@H]3CCc4cc(OC)ccc4[C@H]3CC[C@@]21C
0.6%: nuclear beta-catenin stimulation ([6]; stimulation, at 2 µM)
inactive: parasite load remaining [1] 48% and 32.2% | fluorescence ratio [2] 1 | inhibition [3] 3.56% | inhibition [4] 1.44% | fluorescence ratio [5] 1 | nuclear beta-catenin stimulation ([6]; at 10 µM) 3.3% | insulin secretion stimulation [7] 0.5% | viability decrease [8] 1.9% | tube area decrease [9] 10.3% | GLP1 secretion stimulation [10] 16.1% | inhibition of viability [11] 45% | viability decrease (inhibition) [13] 26.6%
96.9% and 76.9%: viability [1]
active: viability decrease (inhibition) [12] 110%

Cc1cccc(C)c1NC(=O)C(C)N (stereo not drawn)
1.2%: nuclear beta-catenin stimulation ([6]; stimulation, at 2 µM)
79.8% and 73.3%: viability [1]
inactive: parasite load remaining [1] 112% and 108% | inhibition [14] -5% | fluorescence ratio (interference) [15] 1 | fluorescence ratio [2] 1.05 | inhibition [3] -5.15% | inhibition [4] -3.95% | fluorescence ratio [5] 1 | z-score [16] -0.227 | nuclear beta-catenin stimulation ([6]; at 10 µM) 0.2% | insulin secretion stimulation [7] 0.2% | viability decrease [8] -2.3% | tube area decrease [9] -7.9% | GLP1 secretion stimulation [10] -0.6% | inhibition of viability [11] -4.1% | viability decrease (inhibition) [12] 0.1% | viability decrease (inhibition) [13] -5.7%

NS(=O)(=O)Cc1noc2ccccc12
89.2% and 110%: viability [1]
0.4%: nuclear beta-catenin stimulation ([6]; stimulation, at 2 µM)
inactive: parasite load remaining [1] 75.4% and 46.4% | fluorescence ratio [2] 1 | inhibition [3] -6.82% | inhibition [4] -4.29% | fluorescence ratio [5] 1 | nuclear beta-catenin stimulation ([6]; at 10 µM) 0.1% | insulin secretion stimulation [7] -1.7% | viability decrease [8] -1.75% | tube area decrease [9] 3.7% | GLP1 secretion stimulation [10] 2.1% | inhibition of viability [11] 4.9% | viability decrease (inhibition) [12] 44.2% | viability decrease (inhibition) [13] 24.9%

CCN1CCC[C@H]1CNC(=O)c1c(O)c(Cl)cc(Cl)c1OC
active: fluorescence ratio [5] 0.77
inactive: parasite load remaining [1] 132% and 60.7% | inhibition [14] -2% | fluorescence ratio (interference) [15] 1 | fluorescence ratio [2] 0.94 | inhibition [3] 1.19% | inhibition [4] 7.6% | z-score [16] -0.335 | nuclear beta-catenin stimulation ([6]; at 10 µM) 0.6% | insulin secretion stimulation [7] -0.9% | viability decrease [8] -21% | tube area decrease [9] -4.8% | GLP1 secretion stimulation [10] 2.2% | inhibition of viability [11] 9.13% | viability decrease (inhibition) [12] -26.4% | viability decrease (inhibition) [13] -11.6%
3.4%: nuclear beta-catenin stimulation ([6]; stimulation, at 2 µM)
135% and 99%: viability [1]

CCN1CCCC1CNC(=O)c1cc(S(=O)(=O)CC)c(N)cc1OC (stereo not drawn)
inactive: parasite load remaining [1] 79.8% | inhibition [14] -3% | fluorescence ratio (interference) [15] 0.9 | fluorescence ratio [2] 1.05 | inhibition [3] 0.4% | inhibition [4] -4.72% | fluorescence ratio [5] 1.01 | z-score [16] -0.283 | nuclear beta-catenin stimulation ([6]; at 10 µM) -0.8% | insulin secretion stimulation [7] 0% | viability decrease [8] -1.8% | tube area decrease [9] -11.8% | GLP1 secretion stimulation [10] -4.7% | inhibition of viability [11] -1.4% | viability decrease (inhibition) [12] 1.7% | viability decrease (inhibition) [13] -1.4%
68.8%: viability [1]
-0.8%: nuclear beta-catenin stimulation ([6]; stimulation, at 2 µM)
